Screening results deposited in PubChem by National Center for Advancing Translational Sciences (NCATS).
The full list was thinned out, with hits kept by preference.
Shiga toxin inh – inhibitors of Shiga toxin in Vero cells | Vero cells, Shiga toxin protein synthesis inhibition reporter | inhibition, % at 38.7 µM | 290,000 compounds, 9.2% hits | AID 2315; in the data active means inhibition mostly above about 28%, no sharp cut-off; inactive means mostly below about 43%
MARV entry inh – blocks Marburg virus binding to or entry into cells | Marburg virus pseudotyped entry inhibition, cell reporter | Potency, µM (top dose mostly 37.8 µM), most hits filed as inhibitors | 300,000 compounds, 1.8% hits | AID 540276; calls by dose curve; tested in HEK293 cells
CHX counter – affects cycloheximide protein synthesis inhibition readout, counter-screen; cell reporter, cycloheximide protein synthesis inhibition counterscreen; max response, %; 300,000 compounds, 12% hits; in the data active means max response mostly above about 13%, no sharp cut-off; inactive means mostly below about 14%; further: read at 38.3 µM for the half of the compounds with a filed dose
AMA1-RON2 inh – AMA1-RON2 (P. falciparum) interaction inhibition. AlphaScreen AMA1-biotinylated RON2 peptide binding. Potency, µM (series often up to 58.2 µM), hits mostly inhibitors. 360,000 compounds, 0.2% hits. AID 720542; active means well fitted inhibition curve with a large enough effect; inconclusive means small, poorly fitted or top-dose-only effect; inactive means no such curve, though single readings can be large or run the other way; further: nearly all actives have a fitted effect of over 45% in size
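AMA1 (3D7) with his tag at 25 nM final met compounds first, then biotinylated RON2 peptide at 25 nM; detection used donor plus acceptor beads, 10 µg/mL apiece, read by AlphaScreen after 30 min at room temperature.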
LASV entry inh – inhibitors of Lassa virus binding or cell entry. AID 540256. Lassa virus pseudotype entry inhibition, cell reporter. 300,000 compounds, 1.2% hits. Potency, µM (doses to about 37.9 µM), actives largely listed as inhibitors; calls by dose curve; tested in HEK293 cells; further: nearly all actives have a fitted effect of over 50% in size
Hits are given with their value; – = inactive; ? = inconclusive; · = no result shown.

SMILES | Shiga toxin inh | MARV entry inh | CHX counter | AMA1-RON2 inh | LASV entry inh
Cc1ccc(NC(=O)c2c(C)nc(Nc3nc4ccccc4o3)nc2C)cc1 | – | – | – | – | ?
Cc1ccc(SCCC(=O)Nc2ccccc2Br)cc1 | 55.8 | · | 15.9 | – | ·
Cc1ccc(SCC(=O)Nc2ccc(N3CCOCC3)cc2)cc1C | · | · | · | – | ·
CC(=O)c1cccc(NC(=S)NCCC2=CCCCC2)c1 | 47.0 | ? | 32.6 | – | ?
COC(=O)C1C(c2ccccc2)C(C(=O)OCc2ccco2)C1c1ccccc1 (centres undefined) | 125 | 21µM | 72 | – | ?
O=C(N/N=C/C(Br)=C\c1ccccc1)c1ccco1 | 46.9 | ? | 46.3 | – | –
COC(=O)CC=C[C@@H](C)[C@H](NC(=O)OC)c1ccccc1Br | · | – | · | · | ·
CC(=O)N1CCN(S(=O)(=O)c2cccc(C(=O)OCC(=O)N3CC(=O)Nc4ccccc43)c2)CC1 | – | – | 16 | – | –
O=C(NNC(=S)NC1CCCCC1)c1ccccc1Br | – | · | – | – | ·
COc1cc2c(cc1OC)CN(C(=O)C1CCCN1S(=O)(=O)c1ccc(F)cc1)CC2 (centres undefined) | – | – | – | – | –
O=C(O)CSc1cccc[n+]1[O-] | – | – | – | – | –
COc1cccc(C2=NN(C(=O)c3ccco3)C(c3ccco3)C2)c1 (centres undefined) | 72.4 | · | 29.3 | – | ·
CCOC(=O)c1c(NC(C)=O)c2c3c(sc2n1Cc1nc(-c2ccccc2OCC)oc1C)CCCC3 | · | – | · | · | ·
C1=C(c2ccc(-c3ccccc3)cc2)Nc2ncnn2C1c1ccco1 (centres undefined) | 92 | ? | 31 | – | –
Cc1ccc(O)c(NC(=O)c2nc3nc(C)cc(C(F)F)n3n2)c1 | · | – | · | · | ?
Cc1cc(C)n2nc(C(=O)N/N=C/c3ccc(Cl)cc3)nc2n1 | – | – | – | – | –
CCc1c(C2(O)CCCCC2)[nH]c2cnccc12 | · | · | · | – | ·
O=C(Nc1cccc(/C=C/c2ccccn2)c1)c1cc(Cl)ccn1 | 43 | – | 29 | – | ·
N#Cc1c(N)nc2c(c1N)CC(CO)O2 (centres undefined) | – | – | – | – | –
NCc1nc2cccnc2n1Cc1ccccc1Cl | · | – | · | · | –
Cc1cc(C)c(NC(=O)c2ccc(CN3CCc4ccccc4C3)cc2)c(C)c1 | – | ? | – | – | 15.8µM
COc1ccc(NC(=O)CCn2cnc3onc(-c4ccc(F)cc4)c3c2=O)cc1OC | · | · | · | · | –
CN1C(=O)c2ccccc2Sc2ccc(NC(=O)N3CCN(c4ccc(F)cc4)CC3)cc21 | · | ? | · | · | –
CSc1ccccc1OCc1cc(C(=O)N2CCN(c3ccccc3)CC2C)no1 (centres undefined) | 98.7 | – | 57.0 | – | ?
CC(=O)c1c(C)[nH]c(C(=O)N2CCN(c3cc(Cl)ccc3C)CC2)c1C | – | 7.3µM | – | – | 6.5µM
SMILES | Shiga toxin inh | MARV entry inh | CHX counter | AMA1-RON2 inh | LASV entry inh
CC1CCN(C(=O)CSc2nc3ccccc3s2)CC1 | – | – | 34 | – | –
Cc1cc(N)c(NC2=CC(=O)CC(C)(C)C2)cc1C | 91.0 | ? | 62.1 | – | –
O=C(N/N=C1\CCCc2ccccc21)c1ccccc1Cl | 63.2 | – | 36.2 | – | –
COC(=O)c1c(NC(=O)CN2CCOCC2)sc2c1CCC(C)C2 (centres undefined) | – | ? | – | – | ?
O=C(CS(=O)(=O)c1cccc2nsnc12)N1CCN(c2ccc(F)cc2)CC1 | · | · | · | · | –
Cn1c(C(=O)N/N=C/c2ccccc2)cc2ccccc21 | – | · | 21 | – | ·
COc1ccc2nc(C)cc(NCCN3CCOCC3)c2c1 | – | – | – | – | –
O=C(O)c1cccc(-c2nnn(Cc3ccccc3)n2)c1 | 63.2 | ? | 69.6 | – | ?
Cc1cc(C)n(-c2nc(C)c(C)c(=O)n2CC(=O)Nc2ccc(Cl)c(Cl)c2)n1 | · | · | · | · | –
COc1cccc(C(=O)Nc2nc(C)cs2)c1 | 68 | ? | 35 | – | ?
O=C1CSc2ccccc2N1Cc1ccc(F)cc1 | – | – | 30.9 | – | –
C/C(=N\NC(=O)c1ccn(C)n1)c1ccc(NC(=O)C2CCCC2)cc1 | 79.2 | – | 31.5 | – | –
COc1ccc([C@H]2C[C@H](c3ccc(C)cc3)Nc3nc(N)nn32)cc1 | · | – | · | · | ·
N=c1ncn(C2OC(CO)C(O)C2O)c2nc(Br)[nH]c12 (centres undefined) | · | · | · | – | ·
S=C(NCc1ccc2c(c1)OCO2)Nc1ccc2nsnc2c1 | – | – | 15.2 | – | –
COc1ccccc1/C=C/C=N/NC(=O)c1ccncc1 | – | ? | – | – | –
COc1c(Cl)cc(Br)c(OC)c1C(=O)NC(=O)Nc1nc(C)cc(C)n1 | – | – | – | – | –
COc1cc(/C=C(\C#N)c2nc3ccccc3[nH]2)ccc1Oc1ccc([N+](=O)[O-])cn1 | – | ? | 23 | – | –
CC(C)C1Cc2c(sc3[nH]c(=S)n(Cc4ccccc4)c(=O)c23)CO1 (centres undefined) | – | ? | – | – | 0.794µM
CC1CC(C)CN(C(=O)c2cccc(S(=O)(=O)NCc3ccccc3)c2)C1 (centres undefined) | · | · | · | – | ·
Cc1cc(C)nc(N/N=C/c2cccc3ccccc23)n1 | – | – | 47 | – | –
Cc1ccccc1C(=O)Nc1cccc(-c2ccc3nncn3n2)c1 | – | ? | – | – | ?
C/C(=N\Nc1ccccc1Cl)c1ccc(-n2ccnc2)cc1 | 100 | – | 31 | – | ?
COc1ccc(Cl)cc1CC=NNC(=O)c1cccc(C)c1O | · | – | · | – | –
Cc1ccc(C)c(OCC(=O)O/N=C(\N)c2ccccn2)c1 | 88 | ? | 28 | – | ?
SMILES | Shiga toxin inh | MARV entry inh | CHX counter | AMA1-RON2 inh | LASV entry inh
CC(=O)N1N=C(c2ccc(C)o2)CC1c1ccc(Br)cc1 (centres undefined) | 87 | – | 43 | – | –
COc1ccc(/C(C)=N/NC(=O)c2ccncc2)cc1 | – | · | – | – | ·
CN(C)c1cccc(C(=O)Nc2nnc(Cc3ccccc3)s2)c1 | 96 | ? | 26 | – | ?
O=C(OCCN1CCOCC1)c1ccc2c(c1)OCCO2 | 75.4 | – | 52.7 | – | ?
COc1ccc(N2CCN(C(=O)c3cc(-c4cc(OC)ccc4OC)nc4ccccc34)CC2)cc1 | – | ? | – | 5µM | ?
CCN(Cc1nc2cc(Cl)ccc2c(=O)[nH]1)C(=O)c1cc(C2CC2)nn1-c1ccccc1 | · | – | · | – | –
Cc1ccccc1OCCSc1nnc(-c2ccc([N+](=O)[O-])cc2)o1 | · | – | · | · | –
COCCNC(=O)CSc1nc(-c2cc(OC)c(OC)c(OC)c2)[nH]c1-c1ccc(Cl)cc1 | · | ? | · | · | –
CCC(C)Nc1nc(Cl)nc(NCCOc2ccccc2)n1 (centres undefined) | – | ? | 33.3 | – | –
O=S1(=O)N[C@@H](Cc2ccccc2)COc2cc(N3CCN(Cc4ccccc4F)CC3)ccc21 | · | · | · | – | ·
COc1ccc(Cn2ccc3nc(C)c(C(=O)Nc4ccc(OC)cc4OC)cc3c2=O)cc1 | · | · | · | · | –
Cc1c(-c2nc(-c3ccncc3)no2)cccc1[N+](=O)[O-] | – | · | – | – | ·
